{"source": "the supplement of paper PMC9177965", "data": [{"system": "HT29 RNF43 G659fs (RNF43 659mut, CRISPR-edited)", "experiment": "cell viability activity relative to DMSO (negative = inhibition); higher = more viable cells (less growth inhibition)", "settings": "5 µM; 96 h", "description": "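Broad Repurposing Library primary screen at a single dose of 5 uM. HT29 sg-Ctrl and HT29 RNF43 G659fs CRISPR-edited isogenic cells were seeded at 2500 cells/well in 384-well plates in duplicate and treated for 96 h. Viability was read by CellTiter-Glo and reported as % activity relative to DMSO, with MG132 as the positive control (negative = growth inhibition).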", "units": {"cell viability activity": "%"}, "values": [{"molecule": "Cc1noc2c1-c1ccccc1C(c1ccc(Cl)cc1)=N[C@H]2CC(N)=O", "cell viability activity": -53.9}, {"molecule": "Cc1cc(-c2cc(O)ccc2Cl)cc2nnc(Nc3ccc(OCCN4CCCC4)cc3)nc12", "cell viability activity": -41.1}, {"molecule": "CC(C)[C@H](C(=O)Nc1ccc(C(=O)NO)cc1)c1ccccc1", "cell viability activity": -95}, {"molecule": "CN(C)C/C=C/C(=O)Nc1cccc(C(=O)Nc2cccc(Nc3ncc(Cl)c(-c4c[nH]c5ccccc45)n3)c2)c1", "cell viability activity": -91.7}, {"molecule": "CC(=O)NCC(=O)N1[C@@H]2CC[C@H]1c1ccc(Nc3ncc(C(F)(F)F)c(NC4CCC4)n3)cc12", "cell viability activity": -41.1}, {"molecule": "Cc1nc(Nc2ncc(C(=O)Nc3c(C)cccc3Cl)s2)cc(N2CCN(CCO)CC2)n1", "cell viability activity": -65.9}, {"molecule": "Cc1ccc(C(=O)N(CCCN)[C@@H](c2nc3cc(Cl)ccc3c(=O)n2Cc2ccccc2)C(C)C)cc1", "cell viability activity": -65.1}, {"molecule": "CNC(=O)c1ccccc1Nc1nc(Nc2ccc3c(c2OC)CCC[C@H](N2CCN(CCO)CC2)C3)ncc1Cl", "cell viability activity": -89.4}, {"molecule": "Cc1c(C2CCN(CCc3ccccc3)CC2)noc1-c1ccc(Cl)cc1", "cell viability activity": -38}, {"molecule": "CC(C)n1nc(-c2ccc3oc(N)nc3c2)c2c(N)ncnc21", "cell viability activity": -74.9}, {"molecule": "CCCS(=O)(=O)Nc1ccc(F)c(C(=O)c2c[nH]c3ncc(-c4ccc(Cl)cc4)cc23)c1F", "cell viability activity": -35.4}, {"molecule": "COc1cccc(-c2cc(F)ccc2[C@H]2Cc3nc(N)nc(C)c3C(=O)N2)n1", "cell viability activity": -82.4}, {"molecule": "Cn1cc(-c2ccc(S(=O)(=O)n3ccc(/C=C/C(=O)Nc4ccccc4N)c3)cc2)cn1", "cell viability activity": -62.6}, {"molecule": "Nc1nc(=O)n([C@H]2C[C@H](O)[C@@H](CO)O2)cc1F", "cell viability activity": -64.2}, {"molecule": "O=C(CCCCCCC(=O)Nc1cccnc1)NO", "cell viability activity": -42.9}, {"molecule": "Nc1ccn([C@@H]2O[C@H](CO)[C@@H](O)C2(F)F)c(=O)n1", "cell viability activity": -63.6}, {"molecule": "CC(C)c1cc(CNc2nc(Nc3cc(C4CC4)[nH]n3)cc(N3CCN(C)CC3)n2)on1", "cell viability activity": -86.1}, {"molecule": "NC(=S)N/N=C/c1ncccc1N", "cell viability activity": -58.9}, {"molecule": "CN(Cc1cnc2nc(N)nc(N)c2n1)c1ccc(C(=O)N[C@@H](CCC(=O)O)C(=O)O)cc1", "cell viability activity": -67.9}, {"molecule": "CN(c1ccccc1CNc1nc(Nc2ccc3c(c2)CC(=O)N3)ncc1C(F)(F)F)S(C)(=O)=O", "cell viability activity": -45.3}, {"molecule": "COC[C@H](NC(=O)c1cnc(C)s1)C(=O)N[C@@H](COC)C(=O)N[C@@H](Cc1ccccc1)C(=O)[C@@]1(C)CO1", "cell viability activity": -95.3}, {"molecule": "CNC(=O)c1ccccc1Nc1cc(Nc2ccc(N3CCOCC3)cc2OC)ncc1C(F)(F)F", "cell viability activity": -64.6}, {"molecule": "CCCCCCCCCCCCCCCC[N+](C)(C)C", "cell viability activity": -84.6}, {"molecule": "CC(C)c1ccc(NC(=O)Cn2cnc3c2c(=O)n(C)c(=O)n3C)cc1", "cell viability activity": -55.3}, {"molecule": "Nc1ccc(F)cc1NC(=O)c1ccc(CNC(=O)/C=C/c2cccnc2)cc1", "cell viability activity": -39.6}, {"molecule": "COc1cc2c(cc1-c1c(C)noc1C)ncc1[nH]c(=O)n([C@H](C)c3ccccn3)c12", "cell viability activity": -60.5}, {"molecule": "O=C(CCCCCCNC(=O)c1cnc(N(c2ccccc2)c2ccccc2)nc1)NO", "cell viability activity": -34.4}, {"molecule": "COC(=O)Nc1ccc(-c2nc(N3CCOCC3)c3cnn(C4CCN(C(=O)OC)CC4)c3n2)cc1", "cell viability activity": -50}, {"molecule": "CCc1cnn2c(NCc3ccc[n+]([O-])c3)cc(N3CCCC[C@H]3CCO)nc12", "cell viability activity": -88.2}, {"molecule": "O=C1/C(=C/c2ccccc2)C(NC2CCCCC2)c2ccccc21", "note": "(stereo not given)", "cell viability activity": -91.7}, {"molecule": "c1cc(-c2cnn3cc(-c4ccc(N5CCNCC5)cc4)cnc23)c2cccnc2c1", "cell viability activity": -97.7}, {"molecule": "CC(C)c1cc(C(=O)N2Cc3ccc(CN4CCN(C)CC4)cc3C2)c(O)cc1O", "cell viability activity": -91.7}, {"molecule": "Cc1cc(Nc2nc(N[C@@H](C)c3ccc(F)cc3)c(C#N)cc2F)n[nH]1", "cell viability activity": -66.7}, {"molecule": "COc1cc(OC)c(/C=C/S(=O)(=O)Cc2ccc(OC)c(OP(=O)(O)O)c2)c(OC)c1", "cell viability activity": -26.7}, {"molecule": "CC(C)C[C@H](NC(=O)[C@@H](NC(=O)c1cccc(-c2ccccc2)n1)[C@@H](C)O)B(O)O", "cell viability activity": -95.1}, {"molecule": "NC1(c2ccc(-c3nc4ccn5c(=O)[nH]nc5c4cc3-c3ccccc3)cc2)CCC1", "cell viability activity": -42.7}, {"molecule": "CCOc1ccc(Cc2nccc3cc(OCC)c(OCC)cc23)cc1OCC", "cell viability activity": -32.7}, {"molecule": "O=C(O)/C=C/c1ccc(O)c(O)c1", "cell viability activity": -66.6}, {"molecule": "Nc1nc(Cl)nc2c1ncn2[C@@H]1O[C@H](CO)[C@@H](O)[C@@H]1F", "cell viability activity": -30.3}, {"molecule": "Cc1cc(NC(=O)NCCN2CCC(O)(Cc3ccccc3)CC2)c2ccccc2n1", "cell viability activity": -36.2}]}]}
